Assay results as given in PubChem BioAssay AID950 (NMMLSC, 2007).
The whole screen tested about 190,000 compounds, of which about 120 (0.063%) were called active. The sample holds actives, similar compounds and a random draw of the others, so the mix is not that of the screen. Cut-off read from the data, not from the text of the source: active = inhibition above about 40%; inconclusive = no clear call, values can overlap the other calls; inactive = below that.

target: Apoptosis regulator Bcl-2 (Homo sapiens) (UniProt P10415); experiment: Bcl-2 and Bim peptide interaction disruptors – biochemical, multiplexed, human Bcl-2 family, primary screen (AID 950); conditions: Bead-based flow cytometry, Bim peptide-Bcl-2 binding; at 10 µM; hits give high values;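 note: 0% = no compound wells with probe peptide and 100% = reference peptide inhibitor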
Sequence (P10415 whole entry, looked up): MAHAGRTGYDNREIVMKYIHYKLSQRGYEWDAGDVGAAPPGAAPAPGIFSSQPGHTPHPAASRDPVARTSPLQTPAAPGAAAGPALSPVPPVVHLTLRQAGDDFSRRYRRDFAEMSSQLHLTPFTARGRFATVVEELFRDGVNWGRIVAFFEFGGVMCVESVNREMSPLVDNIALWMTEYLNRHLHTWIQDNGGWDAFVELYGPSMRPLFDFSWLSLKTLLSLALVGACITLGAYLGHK

inhibition, inactive:
Cc1cccc(-c2nc3ccccc3c(=O)n2NC(=O)Cc2ccc(Cl)cc2)c1 -11%, C/C(=N\NC(=S)NC(C)C)c1ccc(C(C)(C)C)cc1 -4%, Cc1ccc(NC(=O)N2CCSc3ccccc32)cc1 -1%, CCN(CC)CCCNC(=O)Cn1cnc2sc(C)c(S(=O)(=O)N3CCN(c4ncccn4)CC3)c2c1=O -3%, Cc1ccnc(NC(=O)C(C)N2C(=O)c3ccccc3C2=O)c1 (stereo not drawn) 0%, CC(CC(=O)C1C(C)C=CCC1(C)C)NNC(N)=O (stereo not drawn) -3%, CC(O)c1nc2ccccc2n1Cc1ccc([N+](=O)[O-])cc1 (stereo not drawn) -5%, O=C1CCCC2=C1C(c1cccs1)CC(=O)N2c1ccc(F)cc1 (stereo not drawn) 4%, COCCCNC(NC(=O)c1ccc(OC)cc1)C(Cl)(Cl)Cl (stereo not drawn) 0%, CCCN(CCC)c1ccc(C(O)c2nnc(-c3ccccc3)o2)cc1 (stereo not drawn) -5%, O=C(CN1CCN(c2ccc(O)cc2)CC1)Nc1cc(S(=O)(=O)N2CCOCC2)ccc1Cl 0%, COCCC(=O)Nc1ccc2c(c1)CN(C(=O)CCOC)CC2 -4%, Cc1ccc(NC(=O)CCC(=O)N/N=C/c2ccco2)c(C)c1 -6%, CCOC(=O)c1[nH]cnc1C(=O)Nc1ccccc1C 1%, CC1CN(S(=O)(=O)c2ccc(C(=O)Nc3sccc3C(N)=O)cc2)CC(C)O1 (stereo not drawn) 1%, CCCn1c(C)cc(/C=C(\C#N)C(=O)OCC(=O)Nc2cc(OC)c(OC)c(OC)c2)c1C -6%, O=C(COc1ccc(Cl)cc1)NCc1nnc(SCC(=O)NCC2CCCO2)o1 (stereo not drawn) -2%, Cc1cc(NC(=O)CSCc2ccccc2C)no1 -1%, COCCn1c(C)cc(C(=O)COC(=O)/C=C/c2cccc(OC)c2)c1C -5%, COc1ccc(Br)cc1CN(C)CC(=O)Nc1cc([N+](=O)[O-])ccc1OC -9%, CC(=O)c1cc(C#N)c(N2CC(C)OC(C)C2)nc1C (stereo not drawn) -4%, CCOC(=O)COc1ccc([N+](=O)[O-])cc1 -1%, COc1ccc(Cl)cc1NC(=O)COC(=O)C(CC(C)C)N1C(=O)C2CC=CCC2C1=O (stereo not drawn) -9%, C/C(CC(=O)Nc1ccc(C)cc1C)=N\NC(=O)C(C)C 0%, COC(=O)c1c(NC(=O)CN2CCN(S(=O)(=O)c3ccccc3[N+](=O)[O-])CC2)sc2c1CCC(C)C2 (stereo not drawn) 2%, O=C(CSc1ccc(-c2ccc(F)cc2)nn1)Nc1ccc2c(c1)OCCO2 -6%, O=C(NCC1CCCO1)/C(=C/c1ccc(Cl)cc1)NC(=O)c1ccccc1 (stereo not drawn) -5%, CCOc1ccc(NC(=S)N2CCCCCC2)cc1 -6%, CCC(=O)Nc1ccc(C(=O)N2CCN(C(=O)c3ccco3)CC2)cc1 3%, COc1ccc(N2CCN(C(=O)C3CCN(S(=O)(=O)c4ccc(C)cc4)CC3)CC2)cc1 2%, Oc1ccc(/C=N/N(Cc2ccccc2)c2ccccc2)cc1 -9%, CCOC(=O)Cn1nnnc1C -3%, CC(=O)c1c(C)[nH]c(C(=O)OCC(=O)NCCC(C)C)c1C -3%, Cc1nc2sc3c(c2c(=O)n1NC(=O)CCl)CCCC3 -3%, Cc1cccc(Nc2nc3c(S(=O)(=O)c4ccccc4)nnn3c3ccccc23)c1C 0%, CN(C)c1ccc(/C=N\S(=O)(=O)c2ccccc2)cc1 2%, COc1ccc(-c2csc(NC(=O)c3ccc(N4C(=O)CCC4=O)cc3)n2)cc1OC -4%, CC(C)=CCN1CCN(Cc2ccc(Oc3ncccn3)cc2)CC1CCO (stereo not drawn) 1%, Cn1cc(CCC(=O)N2CCCC(C(=O)c3ccc(C(C)(C)C)cc3)C2)cn1 (stereo not drawn) -5%, CCc1nnc(NC(=O)CSc2nnnn2-c2cccc(C(C)=O)c2)s1 -2%, COc1c(C)cc(C(=O)C2CCCN(S(=O)(=O)c3c(C)noc3C)C2)cc1C (stereo not drawn) 0%, CCOC(=O)C(C)n1nc(-c2ccccc2)c2ccccc2c1=O (stereo not drawn) -1%, CCCC1(C(=O)OC)NC(c2ccco2)C2C(=O)N(C)C(=O)C21 (stereo not drawn) -2%
